ERp5 inh: blocks human ERp5 reductase activity on insulin; ERp5 insulin aggregation, absorbance 650 nm, 90 min; inhibition, % at 9.99 µM; AID 651711; 0.05% of 350,000 active;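 active means mean replicate inhibition above about 25%, with every replicate also reaching it, limit read from the data, passing the limit was not always enough; inconclusive means only one of those two criteria met; inactive means neither criterion met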
DENV2 CPE rescue: DENV2-induced cell death inhibition; DENV2-infected cells, cytopathic effect rescue, plate reader; CPE inhibition, % at 9.99 µM; 1.7% of 350,000 active; in the data active means CPE inhibition above about 20%, passing the limit was not always enough; inconclusive means no clear call, values can overlap the other calls; tested in BHK-21 cells
Rtt109 Vps75: blocks Candida albicans Rtt109/Vps75 acetyltransferase activity; Q5AAJ8; purified Rtt109/Vps75, ThioGlo CoA-SH fluorescence, 4 h; inhibition, % at 34.9 µM; 0.16% of 330,000 active; AID 540336;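 active means inhibition of at least 50% in every replicate; inconclusive means best replicate reaches 50% inhibition but some replicates fall short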
SIRT5 inh: inhibitors of human sirtuin-5 desuccinylase; Q9NXA8; Purified SirT5, succinyl-peptide AMC, trypsin-coupled fluorescence; inhibition, % at 15 µM; 1.1% of 330,000 active; in the data active means inhibition above about 15%; inconclusive means no clear call, values can overlap the other calls
PDI turbidity: inhibitors of human protein disulfide isomerase. PDI insulin aggregation turbidity, A650, 90 min. inhibition, % at 10 µM. 0.052% of 350,000 active;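 active means mean inhibition across replicates of 30% or more, whatever share of single replicates reach that level; inconclusive means mean inhibition below 30% while every single replicate reaches 30%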
Target sequence (P07237 whole entry, looked up): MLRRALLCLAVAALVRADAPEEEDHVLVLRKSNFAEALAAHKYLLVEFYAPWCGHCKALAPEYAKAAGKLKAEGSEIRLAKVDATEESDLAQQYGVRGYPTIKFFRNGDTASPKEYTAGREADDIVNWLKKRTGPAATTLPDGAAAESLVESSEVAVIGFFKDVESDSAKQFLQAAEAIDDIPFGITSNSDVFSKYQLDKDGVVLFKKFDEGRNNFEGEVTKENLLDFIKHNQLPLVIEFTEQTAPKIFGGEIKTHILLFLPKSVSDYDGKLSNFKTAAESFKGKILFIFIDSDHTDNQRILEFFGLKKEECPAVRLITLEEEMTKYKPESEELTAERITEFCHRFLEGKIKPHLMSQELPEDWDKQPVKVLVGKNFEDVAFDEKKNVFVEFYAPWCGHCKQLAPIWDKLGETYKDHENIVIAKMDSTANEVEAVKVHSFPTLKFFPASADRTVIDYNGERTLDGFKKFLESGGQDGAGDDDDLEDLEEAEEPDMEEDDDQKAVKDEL
Hits are given with their value; – = inactive; ? = inconclusive; · = not tested or not shown; ! = not active in a repeat. An excerpt weighted towards active compounds, which were near 2.3% of everything screened.

SMILES | ERp5 inh | DENV2 CPE rescue | Rtt109 Vps75 | SIRT5 inh | PDI turbidity
CN1[C@H](C(=O)N2CCCCC2)[C@@H](CO)[C@@H]2Cn3c(ccc(/C=C/c4ccccc4)c3=O)[C@@H]21 | – | – | · | – | ·
COc1ccc(CNC(=O)Nc2ccc3c(c2)c(=O)n(C)n3Cc2cc(C)cc(C)c2)cc1 | – | 32 | · | · | –
COc1cccc(C(=O)Nc2ccc3c(c2)OC[C@@H](C)NC[C@@H](C)[C@H](OC)CN(C)C3=O)c1 | – | 22 | · | – | ·
Cc1ccc(S(=O)(=O)NCc2ccccc2)cc1C(=O)N1CCN(S(=O)(=O)c2ccccc2F)CC1 | – | 58 | · | · | –
C[C@@H]1CN([C@@H](C)CO)C(=O)Cc2cc(NC(=O)Cc3ccccc3)ccc2O[C@H]1CN(C)Cc1ccc(Cl)c(Cl)c1 | – | 26 | · | – | ·
O=S(=O)(c1ccc(F)cc1)N1CCCCN2[C@@H](CO)[C@@H](c3ccc(-c4ccccc4)cc3)[C@@H]2C1 | – | – | · | – | ·
COc1ccc(C(=O)OCC(=O)Nc2ncc([N+](=O)[O-])s2)cc1OC | – | – | – | – | –
Cc1ccc(S(=O)(=O)Nc2ccc3c(c2)CC(=O)N([C@H](C)CO)C[C@H](C)[C@H](CN(C)Cc2ccc(-c4ccccc4)cc2)O3)cc1 | – | – | · | – | ·
CN(C)C(=O)C[C@H]1CC[C@H]2[C@@H](COc3ccc(NS(=O)(=O)c4cccc(F)c4)cc3C(=O)N2C)O1 | – | – | · | – | ·
Cc1ccc(S(=O)(=O)Nc2ccc3c(c2)C(=O)N([C@H](C)CO)C[C@@H](C)[C@H](CN(C)CC2CC2)OCCCC[C@@H](C)O3)cc1 | – | – | · | – | ·
COC(=O)C1=C[C@@H](C(=O)OC)[C@@H]2C3=C(C(=O)[C@@]2(C)NC(=O)c2ccccc2)[C@H](C)C(C(=O)OC)=C(C(=O)OC)[C@@H]3C1 | – | 24 | – | – | –
COc1ccc([Si](C)(C)[C@@H]2[C@@H](CCO)O[C@]3(C(=O)N(Cc4cccc(NC(C)=O)c4)c4ccccc43)[C@H]2C)cc1 | – | – | · | 21 | ·
Nc1c(Cl)cc(-c2csc(N3CCCC3c3nc4cc(Cl)c(N5CCCCC5)cc4n3CCCO)n2)cc1Cl (stereo not given) | – | – | – | 15 | –
O=C(C[C@H]1CC[C@H]2[C@@H](COC[C@@H](O)CN2Cc2cccc(Cl)c2)O1)N1CCCCC1 | – | – | · | 19 | ·
COc1ccc(S(=O)(=O)Nc2ccc3c(c2)CC(=O)N([C@H](C)CO)C[C@@H](C)[C@H](CN(C)Cc2ccc(-c4ccccc4)cc2)O3)cc1 | – | 57 | · | – | ·
C[C@H](CO)N1C[C@H](C)[C@H](CN(C)CC2CC2)Oc2cc(C#Cc3ccncc3)ccc2S1(=O)=O | – | – | · | – | ·
C[C@H](CO)N1C[C@H](C)[C@H](CN(C)S(=O)(=O)c2ccc(Cl)cc2)OCCCC[C@H](C)Oc2ccc(NC(=O)Cc3ccccc3)cc2C1=O | – | – | · | – | ·
C/C=C/c1ccc2c(c1)[C@H]1[C@H](CCN1S(=O)(=O)c1ccccc1F)[C@H](CO)N2 | · | 25 | · | · | ·
CCn1c(SCc2cccc(F)c2)nnc1-c1ccncc1 | – | 47 | – | – | –
O=C(c1ccccn1)N1CC2(C1)[C@H](c1ccccc1)[C@@H](CO)N2C(=O)C1CC1 | – | – | · | – | ·
CN(C)C(=O)C[C@H]1CC[C@@H]2[C@H](COc3ccc(NC(=O)c4cnccn4)cc3C(=O)N2C)O1 | – | – | · | – | ·
COc1ccccc1CNC(=O)C[C@@H]1C[C@H]2c3cc(NC(=O)Nc4ccccc4F)ccc3O[C@H]2[C@H](CO)O1 | – | – | · | – | ·
C[C@H]1CN([C@@H](C)CO)C(=O)c2cccc(NC(=O)Nc3ccccc3)c2O[C@@H]1CN(C)Cc1ccc(C(=O)O)cc1 | – | – | · | – | ·
O=C(O)c1ccc(CSc2nc3ccc(NC(=O)c4ccccc4C(=O)O)cc3s2)cc1 | – | – | – | 17 | –
CO[C@@H]1CN(C)C(=O)c2cc(NC(=O)CC(F)(F)F)ccc2OC[C@@H](C)N(C(=O)C2CCCC2)C[C@H]1C | – | – | · | · | ·
SMILES | ERp5 inh | DENV2 CPE rescue | Rtt109 Vps75 | SIRT5 inh | PDI turbidity
COc1ccc(S(=O)(=O)NC(N)=NCCc2ccccc2OC)cc1 | – | – | – | – | –
COc1cccc(S(=O)(=O)N2CCCCN3[C@H](CO)[C@@H](c4ccc(C#CC(C)C)cc4)[C@@H]3C2)c1 | – | – | · | – | ·
COc1ccc(OC(=O)N(C)C[C@H]2OCc3cn(nn3)CCCC(=O)N([C@H](C)CO)C[C@@H]2C)cc1 | – | 43! | · | – | –
C[C@H](CO)N1C[C@H](C)[C@@H](CN(C)C(=O)C2CC2)Oc2ncc(C#CC3CCCC3)cc2C1=O | – | 25 | · | – | ·
CCCNC(=O)N(C)C[C@H]1Oc2ncc(C#CC3CC3)cc2C(=O)N([C@@H](C)CO)C[C@@H]1C | – | – | · | – | ·
CCCNC(=O)[C@H]1[C@H](CO)[C@H]2Cn3c(ccc(C4=CCCC4)c3=O)[C@H]2N1CCC | – | – | · | – | ·
O=C(Nc1ccc2c(c1)[C@H]1C[C@H](CC(=O)N3CCc4ccccc4C3)O[C@H](CO)[C@H]1O2)NC1CCCC1 | – | – | · | – | ·
Cc1ccc(CNC(=O)CSCc2ccccc2)cc1 | – | – | – | – | –
COc1ccc2c(c1)OC[C@H]1[C@H]2N2C(=O)c3cc(OC)ccc3NC(=O)[C@@]2(C)[C@H]1c1ccccc1 | – | 47 | – | · | –
CCOC(=O)CC[C@H](NC(=O)Cn1cnc2c(OCc3ccccc3)ncnc21)C(=O)OCC | – | 27 | – | – | –
COC(=O)[C@H]1[C@H](CO)[C@H]2Cn3c(ccc(-c4ccc(F)cc4)c3=O)[C@H]2N1C(=O)C1CCC1 | – | – | · | – | ·
C[C@@H]1CCCCO[C@H](CN(C)Cc2ccc(C(=O)O)cc2)[C@@H](C)CN([C@@H](C)CO)C(=O)c2cc(NC(=O)NC3CCCCC3)ccc2O1 | – | – | · | – | ·
CN(C)C(=O)c1cccc(-c2ccc([C@@H]3[C@H](CO)N4C(=O)CN(C(=O)C5CC5)C[C@@H]34)cc2)c1 | – | – | · | 19 | ·
CO[C@H]1CN(C)C(=O)c2ccc(NC(C)=O)cc2OC[C@H](C)N(Cc2cc(F)ccc2F)C[C@@H]1C | – | 32 | · | – | ·
O=C(C1CCOCC1)N1[C@H](CO)[C@@H](c2ccccc2)C12CN(Cc1cccnc1)C2 | – | 96.9 | · | – | ·
C[C@@H]1CN([C@H](C)CO)C(=O)Cc2cc(NS(=O)(=O)c3ccccc3)ccc2O[C@@H]1CN(C)Cc1ccc(-c2ccccc2)cc1 | – | 56 | · | – | ·
C[C@@H]1CN([C@H](C)CO)C(=O)Cc2cc(NC(=O)Cc3ccccc3)ccc2O[C@@H]1CN(C)Cc1ccc(Oc2ccccc2)cc1 | – | – | · | – | ·
CCCNC(=O)[C@@H]1N[C@@H]2c3ccc(C4=CCCC4)c(=O)n3C[C@@H]2[C@H]1CO | – | – | · | – | ·
COc1cc(Cl)c(C)cc1NC(=O)COc1ccccc1[N+](=O)[O-] | · | · | – | · | –
COc1ccc(NC(=O)N(C)C[C@@H]2Oc3ccc(NC(=O)Nc4ccc(C(F)(F)F)cc4)cc3CC(=O)N([C@H](C)CO)C[C@@H]2C)cc1 | – | 53 | · | – | ·
COCCN(C[C@H]1N[C@H](CO)[C@@H]1c1ccc(-c2ccc(F)cc2)cc1)C(C)=O | – | 34.8 | · | – | ·
Cc1cc(C)cc(NC(=O)Cn2nnc(C(=O)NCc3ccc(F)cc3)c2N)c1 | – | – | – | 16 | –
